Measurements taken from PubChem BioAssay AID623959 (National Center for Advancing Translational Sciences (NCATS), 2012).
Out of some 1,400 compounds screened, fewer than 10 were called active. Roughly 8% stayed inconclusive and do not appear here. A selection follows. Values without a mark were called inactive. The call rests on the fitted dose curve; in most records, active means well fitted curve in the direction sought with a large enough effect; inconclusive means small, poorly fitted or top-dose-only effect, or another doubt; inactive means no such curve, though single readings can be large or run the other way.

Biological target: Transient receptor potential cation channel subfamily V member 1 (Homo sapiens) (UniProt Q8NER1)
Test: qHTS Assay for Compounds that Act as Potentiators of the Vanilloid Receptor 1: Hit Validation; on activity change, positive = potentiation: % of control where 0% means no effect
Details: TRPV1-expressing cells, Fluo-8 calcium influx, capsaicin EC20; series mostly up to 42.1 µM; activity change, positive = potentiation: at the top concentration
Excerpt: The transient receptor potential ion channel, family V, number 1, (TRPV1) is one of the most important molecular transducers of painful stimuli and a potential target for analgesic drug development. Although recent clinical trials with orthosteric antagonists have not produced a successful drug because of a hyperthermia side effect and their tendency to block thermal noxious pain, this ion channel is undeniably well placed in the pain pathway, and the idea of blocking pain signals before they enter the CNS is an excellent concept and of proven efficacy when TRPV1 agonists are used. We propose a new approach involving allosteric modulation to impose an activity-dependent constraint within the context of inflammation and tissue damage that would alter the responsiveness of the channel in a way that an orthosteric vanilloid antagonist cannot achieve. We believe that the allosteric modulator approach has not been explored for this target. The main goal of this proposal is to identify additional, new, potent allosteric modulators of TRPV1 that can be used to investigate TRPV1 function. Our recent report provides evidence of proof of concept, but the compounds are just at the edge of utility in terms of potency. […] The question of whether they can be used as analgesic agents is complex, but if suitable compounds are identified then testing for analgesic properties will be conducted. Compounds identified as agonists were re-tested in the primary screen for hit validation. NIH Chemical Genomics Center [NCGC] NIH Molecular Libraries Probe Centers Network [MLPCN] MLPCN Grant: MH089480 Assay Submitter (PI): Michael Iadarola, National Institute of Dental and Cranofacial Research
Upon TRPV1 activation in TRPV1 cells, the channel opens and extracellular cations flow through the channel into the cytosol. A calcium binding dye (Fluo-8) becomes fluorescent when bound to calcium. This dye is pre-loaded into cells and is used as a marker for calcium influx. The amount of accumulated calcium is precisely quantified using the FDSS kinetic reader and the calcium dye. For the HTS assay, freshly prepared cells are plated at a density of 2000/well in 3 ul medium in 1536-well plates and cultured overnight at 35.5C. Cells will be loaded with 1 ul of the homogeneous calcium dye (ABD Bioquest) at room temperature for 40 to 90 minutes. Plates will be loaded into the FDSS kinetic reader and a 1 sec / cycle for 10 second baseline signal will be measured. Compound library will then be added with a pintool at 23 nl and measured kinetically for 3 minutes. This portion of the read is considered the agonist portion of the screen. Following the 3 minutes of incubation, an on board pipettor will deliver 1 ul of capsaicin for a final concentration equal to the EC20. Signal will be measured kinetically for an additional 2 minutes. This portion of the read is considered the allosteric enhancer portion of the screen. The FDSS reader has a standard filter set capable of measuring calcium bound Fluo-8 (ex=480 and em=520 nm).
Potency means the concentration at half of the fitted maximal effect.

Transient receptor potential cation channel subfamily V member 1 (Homo sapiens), sequence (Q8NER1 whole entry, looked up): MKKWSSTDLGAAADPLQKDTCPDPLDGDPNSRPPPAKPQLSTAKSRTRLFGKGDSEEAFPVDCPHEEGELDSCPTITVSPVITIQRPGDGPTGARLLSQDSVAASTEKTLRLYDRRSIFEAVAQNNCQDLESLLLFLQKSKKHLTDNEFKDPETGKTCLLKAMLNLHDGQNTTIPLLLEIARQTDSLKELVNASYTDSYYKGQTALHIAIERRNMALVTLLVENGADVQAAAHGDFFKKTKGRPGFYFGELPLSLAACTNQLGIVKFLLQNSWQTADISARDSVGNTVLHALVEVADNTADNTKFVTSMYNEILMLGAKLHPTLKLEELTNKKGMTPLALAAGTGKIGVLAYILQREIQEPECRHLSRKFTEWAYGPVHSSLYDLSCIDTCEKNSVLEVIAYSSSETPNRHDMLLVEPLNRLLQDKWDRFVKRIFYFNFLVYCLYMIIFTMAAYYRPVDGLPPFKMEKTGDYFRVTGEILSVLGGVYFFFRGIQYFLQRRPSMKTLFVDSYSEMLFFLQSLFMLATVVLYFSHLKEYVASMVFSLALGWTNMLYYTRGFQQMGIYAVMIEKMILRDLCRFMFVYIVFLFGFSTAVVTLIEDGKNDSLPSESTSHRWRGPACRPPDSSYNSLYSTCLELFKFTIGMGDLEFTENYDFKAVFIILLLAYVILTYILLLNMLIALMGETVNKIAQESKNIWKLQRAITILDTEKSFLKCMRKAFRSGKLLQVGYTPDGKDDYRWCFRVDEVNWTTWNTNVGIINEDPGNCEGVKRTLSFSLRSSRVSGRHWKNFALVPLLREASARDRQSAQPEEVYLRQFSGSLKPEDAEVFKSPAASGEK

Q: CCN(CC)CCN(Cc1cc2cc(C)ccc2[nH]c1=O)C(=O)Nc1ccccc1OC was tested. Which “activity change, positive = potentiation” value did it give?
A: -7.28%

Q: Cn1nc(C(C)(C)C)cc1C(=O)NCc1ccc(N2CCCC2=O)cc1 was tested. Which “activity change, positive = potentiation” value did it give?
A: -1.47%

Q: With CCCCOc1ccc(C(=O)Nc2cccc(-n3cnnn3)c2)cc1OC as the compound, how does the “activity change, positive = potentiation” value read?
A: -34.7%

Q: Which “activity change, positive = potentiation” value does the source give for COc1ccc2c(c1)C(c1ccc(Cl)cc1)NC(=O)C2 (centres undefined) here?
A: -5.08%

Q: CN(Cc1c(O)ccc2c1oc(=O)c1ccccc12)C1CCCCC1 was tested. Which “activity change, positive = potentiation” value did it give?
A: -11.4%

Q: With CCOC(=O)[C@H]1[C@H]2COc3ccc(Cl)cc3[C@@H]2N2C(=O)c3ccc(C)cc3NC(=O)[C@@]12C as the compound, how does the “activity change, positive = potentiation” value read?
A: -38.4%

Q: COc1ccc(Cn2nc(-c3ccccc3)c(N3CCCCC3)cc2=O)cc1 was tested. Which “activity change, positive = potentiation” value did it give?
A: -39.1%

Q: For CSCCCN1CC[C@@H](N2CCN(c3ccccc3F)CC2)[C@H](O)C1, which “activity change, positive = potentiation” value is on record?
A: 12.5%

Q: Which “activity change, positive = potentiation” value does the source give for CCOC(=O)c1c(C)[nH]c(C)c1C(=O)CN1C(=O)NC(CC(C)C)C1=O (centres undefined) here?
A: 0.659%

Q: With NC(=O)c1ccc(-n2nnnc2Oc2ccccc2C(=O)N2CCOCC2)cc1 as the compound, how does the “activity change, positive = potentiation” value read?
A: 1.65%

Q: For COc1ccc(-n2c(SCC(N)=O)nc3nc4c(cc3c2=O)COC(C)(C)C4)cc1, which “activity change, positive = potentiation” value is on record?
A: 13.3%

Q: Which “activity change, positive = potentiation” value does the source give for Cc1nc(Nc2cccc(Cl)c2)c2oc3ccccc3c2n1 here?
A: -38.3%

Q: How did the “activity change, positive = potentiation” value turn out when CCS(=O)(=O)C1=NN2C(=N)/C(=C\c3ccc(OCCOc4cccc(OC)c4)c(OC)c3)C(=O)N=C2S1 was run?
A: -8.22%

Q: For CCc1ccc(NC(=O)c2ccc(S(=O)(=O)NCc3cccnc3)cc2)cc1, which “activity change, positive = potentiation” value is on record?
A: -35.4%

Q: CCOC(=O)C(C(=O)OCC)c1cc(Br)c2noc3c2c1C(=O)c1ccccc1-3 was tested. Which Potency did it give?
A: 3.6 µM (active)

Q: With C=C(C(=O)Nc1ccccc1)c1ccc(C)cc1 as the compound, how does the “activity change, positive = potentiation” value read?
A: -6.44%

Q: For Cc1nc(C(F)(F)F)ccc1C(=O)Nc1ccc(C(F)(F)F)cn1, which “activity change, positive = potentiation” value is on record?
A: -36.1%

Q: For CC(=O)Nc1cccc(NC(C)=O)n1, which “activity change, positive = potentiation” value is on record?
A: -5.38%

Q: With COCCN(CCOC)S(=O)(=O)c1ccc(C(=O)Nc2nnc(C3CC3)o2)cc1 as the compound, how does the “activity change, positive = potentiation” value read?
A: -6.89%

Q: For COc1cccc(CNC(=S)Nc2cccc(Cl)c2C)c1, which “activity change, positive = potentiation” value is on record?
A: -38.9%

Q: How did the “activity change, positive = potentiation” value turn out when Cc1[nH]c2ccccc2c1CCN(Cc1cccnc1)C(=S)Nc1ccc(F)cc1 was run?
A: -6.06%

Q: With O=C(Cn1c(NCCCO)nc2ccccc21)c1ccc(Cl)cc1 as the compound, how does the “activity change, positive = potentiation” value read?
A: -7.03%

Q: For CN(Cc1ccccc1Cl)C(=O)c1cc2ccccc2o1, which “activity change, positive = potentiation” value is on record?
A: -15%

Q: With COCCNC(=O)CCc1c(C)nc2c(c(C)nn2-c2ccc(C)cc2)c1C as the compound, how does the “activity change, positive = potentiation” value read?
A: -38.5%

Q: CCCN1C(=O)/C(=C/c2ccncc2)SC1=S was tested. Which “activity change, positive = potentiation” value did it give?
A: -8.91%

Q: How did the “activity change, positive = potentiation” value turn out when Cc1ccccc1C(=O)Nc1nnc(-c2ccc(C(C)(C)C)cc2)s1 was run?
A: -7.15%

Q: With COc1ccc(CCNC(=O)c2noc3c2CCCC3)cc1OC as the compound, how does the “activity change, positive = potentiation” value read?
A: -9.36%

Q: CCc1ccc(NC(=O)C2CCCN(S(=O)(=O)c3c(C)[nH]c(=O)[nH]c3=O)C2)cc1 (centres undefined) was tested. Which “activity change, positive = potentiation” value did it give?
A: -5.4%

Q: CC(=O)c1c[nH]c(C(=O)NCc2ccccc2Cl)c1 was tested. Which “activity change, positive = potentiation” value did it give?
A: 7.13%
